Out of some 220,000 compounds screened, about 10 (0.005%) were called active. Rule as the data show it: active = maximum fold increase above about 1.5; inconclusive = no clear call, values can overlap the other calls; inactive = below that; tested in PC3 cells. The list is a sample of the results.
Assay: compounds boosting herpes simplex virus growth – fold increase, host cell viability (AID 1956)
Conditions: HSV replication augmentation in cells; fold increase: measured here: primary screen fold increase 10 uM, at 10 µM, stronger effect = higher value; maximum fold increase: at 0.098 µM, stronger effect = higher value; viability: measured here: host cell viability series, at 25 µM, stronger effect = lower value

SMILES	fold increase	outcome
CCOC(=O)C1Nc2ccc(C(F)(F)F)cc2C2C=CCC12 (centres undefined)	0.82	inactive
O=[N+]([O-])c1ccc(N/N=C/c2ccccc2)cc1	1.08	inactive
O=c1c2c3c(sc2n(CCN2CCCC2)c(=O)n1Cc1ccccc1)CCCCC3	0.84	inactive
Cc1ccc(NC(=O)/C(=C/c2ccc([N+](=O)[O-])cc2)NC(=O)c2ccccc2)cc1	0.83	inactive
COc1ccc2[nH]c(=S)cc(C)c2c1	1.08	inactive
CCOC(=O)C1CCN(c2c(Nc3cc(C)cc(C)c3)c(=O)c2=O)CC1	0.95	inactive
CC(NC(=S)Nc1ccccc1)C(c1cccs1)N1CCOCC1 (centres undefined)	1	inactive
Cc1nc(-c2ccc(Cl)cc2)sc1C1(C)CC(c2ccc(Br)cc2)=NO1 (centres undefined)	0.87	inactive
CCOC(=O)/C=C/c1ccc(C(F)(F)F)cc1S(=O)(=O)NC(C)(C)C	0.67	inactive
CC(C)n1c(=S)[nH]c2cc(C(F)(F)F)ccc21	1.02	inactive
COc1cccc(Nc2nnc(SCC(=O)N3CC(=O)Nc4ccccc43)s2)c1	1	inactive
CCc1nnc(SCc2cccc(F)c2)nc1CC	1.19	inactive
CC1(C)CC[C@]2(C(=O)O)CC[C@]3(C)C(=CCC4[C@@]5(C)CC[C@H](O)C(C)(C)C5[C@H](O)C[C@]43C)[C@@H]2C1 (some centres undefined)	0.82	inactive
COC(C[C@@H](O)C[C@@H](O)[C@H](C)OCc1ccccc1)OC	1.01	inactive
COC(=O)c1cc(=O)n(-c2c(Cl)cc(C(F)(F)F)cc2Cl)[nH]1	0.98	inactive
S=c1[nH]nc(-c2cc(-c3ccccc3)n[nH]2)n1/N=C/c1c2ccccc2cc2ccccc12	0.83	inactive
Cc1cc(C)nc(NC(=O)/C=C/c2ccc(Cl)cc2)n1	0.99	inactive
S=C(NNC(=S)NC1CC2C=CC1C2)NC1CC2C=CC1C2 (centres undefined)	0.93	inactive
CCCCN1C(N)=NC[C@@H]1CC1CCCCC1	0.8	inactive
C=CCC1(C(=O)N(C)Cc2ccccc2)CCN(C(=O)OC(C)(C)C)CC1	0.96	inactive
NC(=O)C1=C[C@@H](c2csc3ccccc23)C[C@@H](OCc2ccc(CO)cc2)O1	0.78	inactive

SMILES	fold increase	outcome
COC(C[C@H](O)CC(=O)[C@@H](C)OCc1ccccc1)OC	0.76	inactive
CCCOc1ccc(Cl)cc1Nc1nc(NCCO)nc(N2CCCC2)n1	0.59	inactive
CC1(c2nnc(-c3ccncc3)o2)CC(c2cccnc2)=NO1 (centres undefined)	0.69	inactive
Cc1cc(Cl)ccc1NNC(=O)c1snnc1C	1.06	inactive
CCC1(CC)C(=O)C2=C3C1[C@H](C(=O)OC)C=C(C(=O)OC)C[C@H]3[C@H]1C(=O)N(Cc3ccccc3)C(=O)[C@H]1[C@H]2C (some centres undefined)	0.96	inactive
CCC(C)N1C(=S)SC(C)(C)C1N(O)C(=O)NC1CCCCC1 (centres undefined)	0.99	inactive
NC(=O)CC(NC(=O)Cc1cccc2ccccc12)c1ccc(NCc2cc(F)ccc2F)c([N+](=O)[O-])c1 (centres undefined)	0.77	inactive
CC1(C)C=Cc2c(ccc3c2OC[C@@H](c2ccc(O)cc2O)C3)O1	0.67	inactive
Nc1nc(O)c(CC(=O)O)s1	1.21	inactive
Clc1ccc2nc(-c3ccccc3)nc(C(Cl)Cl)c2c1	0.64	inactive
CCCCN1C(N)=NC[C@@H]1Cc1ccccc1	0.87	inactive
Cc1nnc(SC(C(=O)c2ccccc2)c2ccccc2)[nH]c1=O (centres undefined)	0.88	inactive
CN1CCc2nc(SC(C(=O)O)c3ccccc3)c(C#N)c(-c3cccs3)c2C1 (centres undefined)	0.99	inactive
C/C(=N\Nc1cccc(C(=O)O)c1)c1ccc2c(c1)Nc1ccccc1S2	1.22	inactive
O=C(NCc1ccccc1)c1onc(CSc2ccncc2)c1C(=O)NCc1ccccc1	0.71	inactive
O=C(N/N=C\c1cc(Br)c(Br)o1)C1COc2ccccc2O1 (centres undefined)	1.28	inactive
CC(C)c1cc(CN2CCOCC2)cc(C(C)C)c1O	1.06	inactive
CC(C)=CCc1c(O)c(CC=C(C)C)c2occ(-c3ccc(O)cc3)c(=O)c2c1O	0.74	inactive
CN(C)CCCN(Cc1cc2cc3c(cc2[nH]c1=O)OCCO3)C(=O)NC1CCCCC1	0.89	inactive
C/C(CC(C)C)=N\Oc1nc(C)cc(C)n1	0.9	inactive
COc1ccc(Nc2cc(=O)n(-c3ccccc3)c3c2c(=O)n(C)c(=O)n3C)cc1	1.09	inactive

SMILES	fold increase	outcome
NC(=O)C1=C[C@@H](c2ccc3c(c2)OCO3)C[C@@H](OCCCCO)O1	0.58	inactive
O=C(NCC1CC1)c1onc(CSc2ccccc2)c1C(=O)NCC1CC1	1.02	inactive
Cc1ccc(S(=O)(=O)N2CCN(C(=O)COC(=O)c3c(C)noc3C)CC2)c(C)c1	0.83	inactive
COc1ccc(CN2CC[C@H]3C=CC[C@@H](C(=O)N4CCOCC4)[C@H]3C2=O)cc1OC	0.78	inactive
Brc1ccc(-c2n(-c3ccccn3)c3ccccc3[n+]2-c2ccccn2)cc1	1.03	inactive
Cc1[nH]n(C)c(=O)c1N=Nc1ccc(S(C)(=O)=O)cc1	1.01	inactive
O=C(CC(c1ccccc1)c1cc(Cl)ccc1O)NCCN1CCOCC1 (centres undefined)	0.85	inactive
COC(=O)c1c(-c2ccsc2)oc2ccc(-c3cc(OC)c(OC)c(OC)c3)cc12	1.05	inactive
Cc1cccc(NC(=O)c2ccc([N+](=O)[O-])o2)c1	0.66	inactive
C=CC1C(OC2OC(CO)C(O)C(O)C2O)OC=C(C(=O)OC)C1CC1CC(=O)CC(CC(=O)CCc2ccc(O)cc2)O1 (centres undefined)	1.03	inactive
O=C(N/N=C/c1cccc2cccnc12)[C@H]1C[C@@H]1c1ccccc1	0.97	inactive
COCCn1c(SCC(=O)c2[nH]c(C)c(C(C)=O)c2C)nc2ccccc2c1=O	0.86	inactive
CC#CC[N+](C)(C)CCCCCC	1.26	inactive
O=C(NCc1ccccc1)C1=C[C@@H](c2ccccc2)C[C@@H](OCCCCO)O1	0.94	inactive
O=C(COc1ccc([N+](=O)[O-])cc1Cl)Nn1cnnc1	0.85	inactive
COc1ccc(/C=C/C(=O)Nc2ccc(C)cc2)cc1S(=O)(=O)N1CCOCC1	0.88	inactive
CC1(C)S[C@@H]2[C@H](NC(=O)COc3ccccc3)C(=O)N2C1C(=O)OCc1ccccc1 (some centres undefined)	0.86	inactive
NC(=O)c1nnsc1-c1ccc(-c2snnc2C(N)=O)cc1	0.97	inactive
O=[N+]([O-])C(=c1ccc2c(c1)N1C3=C(CCCC3)CC3CCCCC31N=2)[N+](=O)[O-] (centres undefined)	1.07	inactive
Cc1ccc(-c2nc(SCC(=O)Nc3ccccc3OC(F)F)c3c(C)c(C(=O)O)sc3n2)cc1	0.92	inactive

Reference: PubChem BioAssay AID1956 (SRMLSC, 2009)
